The results in this text go back to PubChem BioAssay AID2549 (National Center for Advancing Translational Sciences (NCATS), 2010).

Molecules are shown by their SMILES. Where “and” joins values, the source holds several entries; their conditions need not be identical. Equal values may be shown once. In all, about 240,000 compounds went through this assay and about 1,300 (0.54%) were called active. Another 1% or so got no clear call; they are omitted. Calls follow the shape of the dose curve; as a rule, active = well fitted inhibition curve with a large enough effect; inconclusive = small, poorly fitted or top-dose-only effect; inactive = flat fitted curve, though single readings scatter. The entries come from a sample that favours actives as a whole. Some compounds were tested as several samples or in several runs, with calls that do not always agree.
Potency is read from the fitted curve at half-maximal effect.

Chain of ATP-dependent DNA helicase Q1 (Homo sapiens) (P46063 whole entry, looked up): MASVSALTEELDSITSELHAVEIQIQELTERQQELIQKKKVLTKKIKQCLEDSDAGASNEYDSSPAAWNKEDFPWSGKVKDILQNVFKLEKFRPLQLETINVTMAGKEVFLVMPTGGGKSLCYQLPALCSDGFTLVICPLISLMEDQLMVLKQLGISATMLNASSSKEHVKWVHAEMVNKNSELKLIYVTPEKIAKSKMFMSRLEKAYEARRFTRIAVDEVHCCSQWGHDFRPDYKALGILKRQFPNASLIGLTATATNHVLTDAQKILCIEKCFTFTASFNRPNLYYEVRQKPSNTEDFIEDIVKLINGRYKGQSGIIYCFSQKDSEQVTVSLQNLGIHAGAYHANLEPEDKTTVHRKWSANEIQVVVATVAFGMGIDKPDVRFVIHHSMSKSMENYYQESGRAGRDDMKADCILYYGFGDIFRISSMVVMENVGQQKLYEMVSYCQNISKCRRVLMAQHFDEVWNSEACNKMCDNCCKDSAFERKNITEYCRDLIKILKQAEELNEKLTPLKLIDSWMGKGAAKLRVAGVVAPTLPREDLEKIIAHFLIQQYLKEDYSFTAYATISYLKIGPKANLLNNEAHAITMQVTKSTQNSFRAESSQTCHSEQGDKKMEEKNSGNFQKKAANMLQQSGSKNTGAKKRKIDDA

For this test, the target named is ATP-dependent DNA helicase Q1 (Homo sapiens) (UniProt P46063). The test is described as follows: qHTS Assay for Inhibitors of RecQ-Like Dna Helicase 1 (RECQ1). Also: nearly all actives have a fitted effect of over 30% in size. Conditions: RECQ1 DNA unwinding, red fluorescence kinetic read; series mostly up to 57.3 µM; activity, negative = inhibition: at the top concentration. The source says:
Survival of cells and the faithful propagation of the genome depend on elaborate mechanisms of detecting and repairing DNA damage. Treatment of advanced cancer relies on radiation therapy or chemotherapy, which kill cancer cells by causing extensive DNA damage. It is often found, that cancer cells develop resistance to therapy through enhanced activity of DNA repair functions; this has led to an increased interest in developing drugs that interfere with DNA repair, which could sensitize cancer cells to conventional therapy.
This validation qHTS assay pertains to human RECQ1, which is important in resolving abnormal DNA structures formed during replication or homologous recombination. Shutting down the expression of RECQ1 leads to chromosomal instability and higher radiation sensitivity in cultured cells.
The validation assay was a fluorescence quenching based kinetic qHTS for RECQ1 Helicase DNA unwinding. The activity was measured as ATP-dependent separation of a 20-bp DNA duplex extended by 30-nt single-stranded tails (forked duplex). The forked DNA substrate was tagged with rhodamine fluorophore (carboxytetramethyl rhodamine, TAMRA) and BHQ-2 (Black Hole Quencher 2) dark quencher. Strand separation results in an increase in the fluorescence of TAMRA (excitation 525 nm, emission 598 nm). This substrate construct operates in a red-shifted region where very few compound library members have been noted to fluoresce (PubChem AIDs 593 and 594). An additional feature of the assay is the inclusion of 2.5 ug/ml poly (dIdC), to reduce interference by compounds such as DNA intercalators, a major source of false inhibitors.
Opher Gileadi, Structural Genomics Consortium, University of Oxford
Screening Center PI: Austin, C.P.
Screening Center: NIH Chemical Genomics Center [NCGC]
Three uL of reaction buffer (25 mM Tris-HCl (pH 8.0), 5 mM NaCl, 2 mM MgCl2, 1mM DTT, 0.01% Tween- 20, and 2.5 ug/ml poly(dI-dC), including enzyme (50 nM RECQ1T1), were dispensed into a 1536-well Greiner black assay plate via solenoid-valve based nanoliter dispensers. Compounds (23 nl each in columns 5-48) and control (23 nl each in column 2 as dose-response) were transferred via a Kalypsys pintool equipped with a 1536-pin array. The plates were incubated for 15 min at room temperature, and then 1 ul of substrates (200 nM DNA and 2 mM ATP, final concentrations) was added to start the reaction. The plate was transferred into a ViewLux high-throughput CCD imager where the reaction progress was measured in a discontinuous kinetic mode (two reads spaced 2 hours apart, with intermediate room temperature incubation of the covered assay plate) by using standard red-fluorescence optics (excitation filter 525 nm, emission filter 598 nm). Enzyme-free and vehicle (DMSO) controls were included for signal normalization.
Background: In qHTS, concentration-response curves come from the screen itself.
As to `COc1ccc(NC(=O)Nc2ccc3nsnc3c2)cc1`, the “activity, negative = inhibition” value was -33.9% (inactive).
`COc1ccc(CNC(=O)C(Cc2ccccc2)n2cccc2)cc1` (centres undefined): the “activity, negative = inhibition” value is -2.84% (inactive).
Consider `C=CCn1c(=S)[nH]c2scc(-c3ccco3)c2c1=O`, for which the Potency is 31.6 µM (active).
Take `CC1CCCC(NC(=O)COC(=O)[C@@H]2CC(O)CN2S(=O)(=O)c2ccc3c(c2)OCCO3)C1C` (some centres undefined): the result was inactive.
For the compound `CCCN1CCC(=O)N(C(CSc2ccc(C)cc2)Cc2ccccc2)CC1` (centres undefined), the “activity, negative = inhibition” value was -7.14% (inactive).
Turning to `O=C(O)C1CC=CC2CCN(C3CCCCC3)C(=O)C21` (centres undefined), the “activity, negative = inhibition” value is 13.2% (inactive).
Consider `Cc1ccc(OCC(=O)Nc2nnc(-c3ccco3)s2)cc1`, for which the call was inactive.
For `CC(C)=CCC[C@]1(C)[C@@H](CC=C(C)C)C[C@@]2(CC=C(C)C)C(=O)[C@]1(C(=O)C(C)C)C(=O)C(CC=C(C)C)=C2O`, the “activity, negative = inhibition” value was -0.0015% (inactive).
With `CC(C)C(NS(=O)(=O)c1ccc(-c2ccc(Br)cc2)cc1)C(=O)O` (centres undefined), the “activity, negative = inhibition” value was 10.7% (inactive).
In the case of `Cc1ccc(NC(=O)CSc2nc(CSc3ccc(C)cc3)cc(=O)[nH]2)cc1`, the “activity, negative = inhibition” value was 34.7% (inactive).
Take `CC(C)(C)[C@H]1C=C(C(=O)NCc2ccccc2)O[C@@H](OCc2ccc(CO)cc2)C1`: the compound was classed as inactive.
Turning to `COc1ccc(CC(N)C(=O)NC2C(O)[C@H](n3cnc4c(N(C)C)ncnc43)O[C@@H]2CO)cc1` (some centres undefined), the “activity, negative = inhibition” value is -0.564% (inactive).
For the compound `CC(C)C(=O)Nc1c(O)c2ccccc2[nH]c1=O`, the “activity, negative = inhibition” value was -12.4% (inactive).
Consider `COc1ccc(Cl)cc1C(=O)NNC(=S)NC1CCCC1`, for which the “activity, negative = inhibition” value was 21.4% (inactive).
With `CN(C)S(=O)(=O)Oc1ccccc1C(=O)Nc1ccccc1Cl`, the “activity, negative = inhibition” value was 2.71% (inactive).
In the case of `OC(CCl)CCl`, the result was inactive.
Turning to `CN(C)c1ccc(-n2cccc2/C=C2/SC(=Nc3ccc(F)cc3)NC2=O)cc1`, the “activity, negative = inhibition” value is -1.05% (inactive).
`O=C(NCc1ccccc1)C1=C[C@H](C2CC2)C[C@H](OCc2ccc(CO)cc2)O1`: the “activity, negative = inhibition” value is -0.989% (inactive).
Still for that read-out and setting: the same measure for `O=C1OCCN1C(=O)[C@H]1[C@H](c2ccccc2)C(c2ccc(F)cc2)=NN1c1ccccc1`: -6.31% [at 81.1 µM] (inactive).
On to `NS(=O)(=O)c1ccc(NC(=O)COC(=O)CCc2c[nH]c3ccccc23)cc1`, for which the “activity, negative = inhibition” value is -1.44% (inactive).
As to `Cc1ccc(C)n1C(Cc1ccccc1)C(=O)O` (centres undefined), the Potency was 12.6 µM (active).
On to `CC(=O)OCC(NC(=O)C(Cc1ccccc1)NC(=O)OC(C)(C)C)C1OC(n2ccc(=O)[nH]c2=O)C(OC(C)=O)C1OC(C)=O` (centres undefined), for which the compound was classed as inactive.
Turning to `CC[C@H](C)[C@H](NC(=O)[C@H](CCCNC(=N)N)NC(=O)[C@H](CCCNC(=N)N)NC(=O)[C@H](CC(C)C)NC(=O)[C@H](Cc1ccccc1)NC(=O)CNC(=O)CNC(=O)[C@@H](N)Cc1ccc(O)cc1)C(=O)N[C@@H](CCCNC(=N)N)C(=O)N1CCC[C@H]1C(=O)N[C@@H](CCCCN)C(=O)N[C@@H](CC(C)C)C(=O)N[C@@H](CCCCN)C(=O)N[C@@H](Cc1c[nH]c2ccccc12)C(=O)N[C@@H](CC(=O)O)C(=O)N[C@@H](CC(N)=O)C(=O)N[C@@H](CCC(N)=O)C(=O)O`, the “activity, negative = inhibition” value was -6.92% (inactive).
As to `O=C1C(c2[nH]c3ccccc3c2O)=Nc2ccccc21`, the Potency entry was “inactive and 35.5 µM (active)”.
Turning to `Clc1ccccc1CSc1nnc(-c2ccco2)c(-c2ccco2)n1`, the Potency is 35.5 µM (active).
On to `CCCn1c(C(O)c2ccc(OCC)cc2)nc2ccccc21` (centres undefined), for which the “activity, negative = inhibition” value was -5.82% (inactive).
Same read-out and setting: as for `O=C(NCC1CC1)C1(C(F)(F)F)C/C(=C\CCO)CCCO1` (centres undefined), the figure is -0.775% (inactive).
Take `CCC(C)(C)NC(=O)c1cc([N+](=O)[O-])ccc1N1CCCCC1`: the “activity, negative = inhibition” value is -6.6% (inactive).
For the compound `COc1ccc(-c2ccc(OC)c(C3C4C=CCC(C)C4C(=O)N3Cc3ccccc3)c2)cc1C` (centres undefined), the “activity, negative = inhibition” value is -11% (inactive).
The same measure, in the same setting: as for `CC/C=C/C(=O)N1CC2(CC(c3cccc(NC(=O)CC)c3)=NO2)C[C@H]1C(N)=O` (some centres undefined), the figure is 7.15% (inactive).
On to `O=C(COC(=O)CCC(=O)c1cccs1)NCc1ccco1`, for which the Potency was 7.94 µM (active).
Same read-out and setting: as for `O=C(NCc1ccccc1)C1=C[C@@H](C2CCCCC2)C[C@@H](OCc2ccc(CO)cc2)O1`, the figure is 15.8 µM (active).
As to `CN1[C@H]2CC(OC(=O)[C@@H](CO)c3ccccc3)C[C@H]1[C@H]1O[C@H]12` (some centres undefined), the “activity, negative = inhibition” value is -5.26% [at 25.9 µM] (inactive).
Regarding `O=C(NCc1ccccn1)c1cc(-c2ccccc2Cl)on1`, the “activity, negative = inhibition” value was -5.28% (inactive).
`O=C1CSC(=S)N1/N=C/c1ccc(O)c([N+](=O)[O-])c1`: the Potency is 25.1 µM (active).
The same measure, in the same setting: as for `Cc1ccc(SCC(CC(C)C)N2CCN(CCc3ccccc3)CCC2=O)cc1` (centres undefined), the entry is “inactive”.
For the compound `CCOC(=O)c1ccc[n+](CC(=O)Nc2ccccc2OC(F)F)c1`, the “activity, negative = inhibition” value is -1.34% (inactive).
On to `CC(C)C(=O)N1CCC2(CC1)Oc1ccc(F)cc1C(=O)C21CC(c2ccccc2)=NO1` (centres undefined), for which the result was inactive.
With `CCC(C)[C@@H](N)C(=O)O` (some centres undefined), the compound was classed as inactive.
Regarding `O=C(CCC(=O)c1cccs1)NCc1ccccc1`, the “activity, negative = inhibition” value is -7.98% (inactive).
Consider `O=C(CSc1ccc(-c2ccco2)nn1)NCc1ccc2c(c1)OCO2`, for which the Potency was 28.2 µM (active).
`CC(=O)OCC1OC(C#Cc2ccccc2Cl)C=CC1OC(C)=O` (centres undefined): the outcome was “inactive [at 11.5 µM]”.
On to `Cc1nc2ccc(C(=O)N3CCN(c4ccccc4)CC3)cc2s1`, for which the “activity, negative = inhibition” value was 0.371% (inactive).
Take `CO[C@@]12[C@@H](COC(N)=O)C3=C(C(=O)C(C)=C(N)C3=O)N1C[C@@H]1N[C@@H]12`: the outcome was inactive.
Still for that read-out and setting: the same measure for `COC(=O)c1ccc([C@@H](O)[C@H](C)C(=O)CC(=O)OC(C)(C)C)cc1`: “inactive”.
Take `CCOP(=O)(OCC)C(Nc1cccc(C)c1)c1ccc(F)cc1` (centres undefined): the “activity, negative = inhibition” value is 7.05% (inactive).
On the same count and under the same terms, as for `Cc1ccc(-n2nc3c(c2NC(=O)c2ccc4c(c2)OCO4)CSC3)c(C)c1`, the figure is 0.297% (inactive).
As for `O=C1c2ccccc2C(=O)N1Cc1cc(-c2ccccc2Cl)no1`, the Potency was 31.6 µM (active).
For `Nc1ccc2nc3c(=O)[nH]c(=S)[nH]c3nc2c1`, the Potency is 7.94 µM (active).
